In PubChem BioAssay (NCATS):
Results filed as inconclusive are left out. Calls of active or inactive are those of the source. Unless noted, calls follow the shape of the dose curve; as a rule, active = well fitted curve in the direction sought with a large enough effect; inconclusive = small, poorly fitted or top-dose-only effect, or another doubt; inactive = no such curve, though single readings can be large; an effect the other way counts as inactive or inconclusive.

How the values were obtained:
[1] = qHTS assay for measurement of the activity of small molecule inhibitors on Zika virus induced Caspase-3 activity in human iPSC derived neural progenitor cells (hNPCs) (AID 1224857); also: % of control where 0% means no effect; nearly all actives have a fitted effect of over 65% in size
Summary of the method: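 Percent inhibition of virus-induced caspase-3/7 luminescence (Caspase-Glo), scaled between uninfected cells and Zika-infected cells. hNPCs received compound 1 hr before ZIKV at 2 FFU/cell, with 6 hours infection at 37 C.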

[2] = qHTS assay for measurement of the activity of small molecule inhibitors on Zika virus induced Caspase-3 activity in human astrocytoma cells (AID 1224859);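 also: plate controls were ZIKV-infected untreated cells for no effect and uninfected cells for full effect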
Summary of the method: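 Luminescent caspase-3/7 read-out (30 min reagent, room temperature) in human SNB-19 cells infected 6 h with ZIKV (2 FFU/cell) after 1 h compound pre-incubation; Data were normalised to uninfected and infected wells.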

[3] = qHTS assay to identify small molecule inhibitors of chordoma cells - UCH-1 (AID 1259355); also: % is scaled to controls: 0 for no effect and ±100 for the full control effect; nearly all actives have a fitted effect of over 55% in size
Summary of the method: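 Luminescent ATP read-out (CellTiter-Glo, 30min at room temperature) measured viability of UCH-1 cells exposed for 48hr to test drugs at 15 concentrations, co-dosed with a five-agent combination of auranofin, camptothecin, doxorubicin, rubitecan and topotecan.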

[4] = qHTS assay to identify small molecule inhibitors of chordoma cells - UCH-2 (AID 1259356); also: % is scaled to controls: 0 for no effect and ±100 for the full control effect
[5] = P-glycoprotein substrates identified in KB-8-5-11 adenocarcinoma cell line, qHTS therapeutic library screen (AID 1346987); also: nearly all actives have a fitted effect of over 65% in size
Summary of the method: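 Steps: plate 500 KB-8-5-11 cells/well in DMEM + 10% FCS (colchicine removed); pin compounds in dose-response; incubate 72 h, 37 degree C, 5% CO2; add CellTiter-Glo, 5 min; read luminescence.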

[6] = NS1 protein of Zika virus - qHTS assay to identify small molecule inhibitors in human HEK 293 cells (AID 1347053);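 also: plate controls were infected untreated cells for no effect and uninfected cells for full effect; nearly all actives have a fitted effect of over 55% in size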
Summary of the method: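 Inhibition of NS1 expression was scored in HEK 293 cells given compound 1 h ahead of MR766 virus (MOI = 0.5). Following 24 h at 37 C, two anti-NS1 antibodies generated a TR-FRET signal, scaled between uninfected and infected controls.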

[7] = Natriuretic polypeptide receptor (hNpr1) antagonism - Pilot counterscreen GloSensor control cell line (AID 1347045; calls by dose curve; also: % is scaled to controls: 0 for no effect and ±100 for the full control effect)
Summary of the method: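 Luminescence was read before and 20 min after adding 50 uM SNP, which stimulates soluble guanylyl cyclase. The HEK293 cells expressing the GloSensor cGMP sensor had been preloaded with 2% reagent for 2 h and treated with compound.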

[8] = molecular target: Atrial natriuretic peptide receptor 1 (Homo sapiens) (UniProt P16066); assay: Natriuretic polypeptide receptor (hNpr1) antagonism - Pilot screen (AID 1347049; calls by dose curve;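 also: agonist-evoked cGMP luminescence read 20 min after hNppA addition; % is scaled to controls: 0 for no effect and ±100 for the full control effect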)
Summary of the method: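 HEK293 cells co-expressing hNpr1 and the GloSensor pGS-40F cGMP luciferase sensor were preloaded with 2% GloSensor reagent for 2 h. Compounds were added for 30 min at room temperature, then cells were stimulated with 0.1 nM hNppA for 20 min before luminescence readout.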

[9] = molecular target: Atrial natriuretic peptide receptor 2 (Homo sapiens) (UniProt P20594); assay: Natriuretic polypeptide receptor (hNpr2) antagonism - Pilot subtype selectivity assay (AID 1347050; calls by dose curve; also: % is scaled to controls: 0 for no effect and ±100 for the full control effect)
Summary of the method: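 cGMP-sensor HEK293/hNpr2 cells; 2% GloSensor reagent 2 h RT; compounds 30 min; baseline luminescence read; 1 nM hNppC agonist 20 min RT; final luminescence read by CCD camera. Antagonism = reduced post-agonist signal.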

[10] = molecular target: T1, Tyrosine-protein phosphatase non-receptor type substrate 1 (Homo sapiens) + Leukocyte surface antigen CD47 (Homo sapiens) (UniProt P78324+Q08722); assay: CD47-SIRPalpha protein protein interaction - LANCE assay qHTS validation (AID 1347057; active = well fitted curve in the direction sought with a large enough effect in the signal ratio, with a control signal flat, not every such curve was filed as active; the % refers to the signal ratio; also: 0% is about no effect)
Summary of the method: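 First, His-tagged CD47 and Eu-labelled anti-His antibody met the compound for 30 min; next, site-specifically biotinylated SIRPalpha was added for 30 min; finally streptavidin-APC was added before reading the TR-FRET ratio.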

[11] = molecular target: T1, Tyrosine-protein phosphatase non-receptor type substrate 1 (Homo sapiens) + Leukocyte surface antigen CD47 (Homo sapiens); assay: CD47-SIRPalpha protein protein interaction - HTRF assay qHTS validation (AID 1347058; active = well fitted curve in the direction sought with a large enough effect in the signal ratio, not every such curve was filed as active; the % refers to the signal ratio;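 also: recombinant soluble extracellular CD47 with His tag and biotinylated SIRPalpha domains; 0% is about no effect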)
Summary of the method: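 TR-FRET read (Ch1/Ch2 ratio) of soluble extracellular CD47 and Avi-biotinylated SIRPalpha domains in PBS pH 7.4 with 0.05% IGEPAL; 7-point compound titration. Sequential 30 min room-temperature steps; non-biotinylated SIRPalpha as control inhibitor.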

[12] = P-glycoprotein substrates identified in KB-3-1 adenocarcinoma cell line, qHTS therapeutic library screen (AID 1346986); settings: KB-3-1 parental cells viability, CellTiter-Glo, 72 h; at 44.5 µM (top of the series) unless noted; also: nearly all actives have a fitted effect of over 60% in size
Summary of the method: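 Resistance attributable to P-gp was assessed by comparing AC50 in KB-8-5-11 with parental KB-3-1 and by tariquidar reversal. Cells were exposed 72 h and viability read by CellTiter-Glo.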

Atrial natriuretic peptide receptor 2 (Homo sapiens), sequence (P20594 whole entry, looked up): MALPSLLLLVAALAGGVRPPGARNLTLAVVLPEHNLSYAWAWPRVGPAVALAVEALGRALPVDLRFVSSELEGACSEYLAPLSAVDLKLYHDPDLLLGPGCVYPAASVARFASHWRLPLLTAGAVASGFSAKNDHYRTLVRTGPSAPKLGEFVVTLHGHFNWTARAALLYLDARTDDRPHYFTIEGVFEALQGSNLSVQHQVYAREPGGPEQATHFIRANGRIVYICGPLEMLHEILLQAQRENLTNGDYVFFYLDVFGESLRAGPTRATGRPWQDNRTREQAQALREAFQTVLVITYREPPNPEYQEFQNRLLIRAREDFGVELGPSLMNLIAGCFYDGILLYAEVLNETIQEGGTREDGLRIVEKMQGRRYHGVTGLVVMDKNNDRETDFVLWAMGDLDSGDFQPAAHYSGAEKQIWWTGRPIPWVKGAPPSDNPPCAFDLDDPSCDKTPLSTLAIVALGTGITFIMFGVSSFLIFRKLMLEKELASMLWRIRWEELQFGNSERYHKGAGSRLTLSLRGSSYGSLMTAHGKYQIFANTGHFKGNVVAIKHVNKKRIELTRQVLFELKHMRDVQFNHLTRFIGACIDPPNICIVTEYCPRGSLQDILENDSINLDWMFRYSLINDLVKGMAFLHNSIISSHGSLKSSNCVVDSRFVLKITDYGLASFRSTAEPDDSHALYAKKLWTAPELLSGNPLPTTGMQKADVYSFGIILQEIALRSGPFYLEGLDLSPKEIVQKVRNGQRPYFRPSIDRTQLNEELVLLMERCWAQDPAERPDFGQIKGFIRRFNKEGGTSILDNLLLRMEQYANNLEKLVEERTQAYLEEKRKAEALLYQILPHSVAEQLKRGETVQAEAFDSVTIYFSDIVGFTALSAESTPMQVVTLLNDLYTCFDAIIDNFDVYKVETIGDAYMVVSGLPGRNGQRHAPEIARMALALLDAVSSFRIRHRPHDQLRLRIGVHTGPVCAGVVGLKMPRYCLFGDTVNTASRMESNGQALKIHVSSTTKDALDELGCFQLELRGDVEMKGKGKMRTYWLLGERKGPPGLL
Atrial natriuretic peptide receptor 1 (Homo sapiens), sequence (P16066 whole entry, looked up): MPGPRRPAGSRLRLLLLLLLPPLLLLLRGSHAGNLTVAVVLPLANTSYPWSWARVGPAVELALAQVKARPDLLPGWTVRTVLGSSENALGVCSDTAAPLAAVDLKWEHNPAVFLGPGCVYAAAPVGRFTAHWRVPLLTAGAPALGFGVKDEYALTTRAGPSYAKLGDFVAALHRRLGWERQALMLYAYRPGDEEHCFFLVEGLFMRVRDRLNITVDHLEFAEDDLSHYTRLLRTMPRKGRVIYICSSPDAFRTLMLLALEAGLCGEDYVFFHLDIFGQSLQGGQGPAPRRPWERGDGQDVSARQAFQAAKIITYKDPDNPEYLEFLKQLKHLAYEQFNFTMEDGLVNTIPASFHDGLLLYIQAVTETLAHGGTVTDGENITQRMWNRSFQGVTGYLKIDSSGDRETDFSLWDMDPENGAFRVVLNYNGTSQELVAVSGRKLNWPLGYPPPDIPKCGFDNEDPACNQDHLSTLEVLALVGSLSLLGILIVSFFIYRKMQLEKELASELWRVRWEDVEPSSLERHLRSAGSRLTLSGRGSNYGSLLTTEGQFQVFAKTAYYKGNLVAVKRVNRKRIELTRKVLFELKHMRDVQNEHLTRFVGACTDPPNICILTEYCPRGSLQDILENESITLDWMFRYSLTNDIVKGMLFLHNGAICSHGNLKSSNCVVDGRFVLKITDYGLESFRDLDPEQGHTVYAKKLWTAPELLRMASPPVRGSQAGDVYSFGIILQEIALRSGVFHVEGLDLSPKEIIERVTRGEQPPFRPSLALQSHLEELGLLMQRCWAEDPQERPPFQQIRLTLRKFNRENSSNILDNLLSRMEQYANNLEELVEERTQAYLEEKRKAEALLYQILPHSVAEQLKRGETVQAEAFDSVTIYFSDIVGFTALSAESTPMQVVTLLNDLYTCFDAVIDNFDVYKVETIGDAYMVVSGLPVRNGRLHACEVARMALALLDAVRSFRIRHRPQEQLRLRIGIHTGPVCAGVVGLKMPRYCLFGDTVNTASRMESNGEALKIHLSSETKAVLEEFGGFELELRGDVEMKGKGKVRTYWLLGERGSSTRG
T1 sequence (P78324 whole entry, looked up): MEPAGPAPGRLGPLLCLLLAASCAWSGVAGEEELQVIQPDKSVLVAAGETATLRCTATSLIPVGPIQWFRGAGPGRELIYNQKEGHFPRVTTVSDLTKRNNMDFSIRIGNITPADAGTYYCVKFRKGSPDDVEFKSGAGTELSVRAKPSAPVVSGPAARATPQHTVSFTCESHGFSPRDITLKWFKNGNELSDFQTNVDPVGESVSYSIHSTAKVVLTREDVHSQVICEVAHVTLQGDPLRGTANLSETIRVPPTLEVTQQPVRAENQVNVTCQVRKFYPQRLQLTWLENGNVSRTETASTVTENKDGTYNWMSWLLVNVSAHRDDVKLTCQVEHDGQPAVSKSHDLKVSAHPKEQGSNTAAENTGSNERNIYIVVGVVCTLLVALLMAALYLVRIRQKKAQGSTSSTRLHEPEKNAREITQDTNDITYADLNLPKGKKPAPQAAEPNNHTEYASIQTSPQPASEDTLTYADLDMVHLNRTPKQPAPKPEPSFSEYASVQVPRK
T1 sequence (Q08722 whole entry, looked up): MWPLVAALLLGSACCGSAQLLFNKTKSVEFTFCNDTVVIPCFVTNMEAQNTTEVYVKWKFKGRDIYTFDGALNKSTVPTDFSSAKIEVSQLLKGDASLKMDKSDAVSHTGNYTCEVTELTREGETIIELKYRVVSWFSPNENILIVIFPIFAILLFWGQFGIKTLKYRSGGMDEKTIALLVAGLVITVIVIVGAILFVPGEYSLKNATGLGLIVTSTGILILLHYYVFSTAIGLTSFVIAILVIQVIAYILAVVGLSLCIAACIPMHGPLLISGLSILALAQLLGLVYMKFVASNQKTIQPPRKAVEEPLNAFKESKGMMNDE

CC(C)(C)NCC(O)c1cc(Cl)c(N)c(C(F)(F)F)c1 (stereo not drawn)
inactive: outcome [1] | outcome [2] | outcome [3] | outcome [4] | Potency [5]

Nc1nc(N)nc(NC2CC2)n1
inactive: outcome [1] | outcome [2] | outcome [3] | outcome [4] | Potency [5]

COC1CC(=C(c2cccs2)c2cccs2)C[N+](C)(C)C1 (stereo not drawn)
inactive: outcome [1] | outcome [2] | outcome [3] | outcome [4] | Potency [5]

NC1=NC(=O)C(c2ccccc2)O1 (stereo not drawn)
inactive: outcome [1] | outcome [2] | outcome [3] | outcome [4] | Potency [5] | outcome [6]

CN1CCC(O)(c2ccc(F)cc2)C(C(=O)c2ccc(F)cc2)C1 (stereo not drawn)
inactive: outcome [1] | outcome [2] | outcome [3] | outcome [4] | Potency [5] | outcome [6]

COP(=S)(OC)Oc1ccc(SC)c(C)c1
inactive: outcome [1] | outcome [2] | outcome [3] | outcome [4] | Potency [5] | outcome [6]

CC(C)N(CCC(C(N)=O)(c1ccccc1)c1ccccn1)C(C)C (stereo not drawn)
inactive: outcome [1] | outcome [2] | outcome [3] | outcome [4] | Potency [5] | outcome [7] | outcome [8] | outcome [9] | outcome [10] | outcome [11]

CCCCC/C=C\C/C=C\C/C=C\C/C=C\CCCC(=O)NCC(=O)O
inactive: outcome [1] | outcome [2] | activity, negative = inhibition [3] -4.51% [at 4.2 µM] | activity change, negative = inhibition [4] -22% [at 4.61 µM] | outcome [7] | outcome [8] | outcome [9] | outcome [6]

CCC1(CC)C(=O)C=CNC1=O
inactive: outcome [1] | outcome [2] | outcome [3] | outcome [4] | outcome [6]

CCCCCCCCCC(=O)O[C@H]1CC[C@H]2[C@@H]3CCC4=CC(=O)CC[C@@H]4[C@H]3CC[C@]12C
inactive: outcome [1] | outcome [2] | outcome [4] | outcome [6]

C[C@]12CC[C@H]3[C@@H](CCC4=CC(=O)CC[C@@H]43)[C@@H]1CC[C@@H]2OC(=O)CCc1ccco1
inactive: outcome [1] | outcome [2] | outcome [6]

C[C@H]1[C@@H]2Cc3ccc(O)cc3[C@@]1(C)CCN2C
inactive: outcome [1] | outcome [2] | Potency [5] | outcome [6]

[N-]=[N+]=CC(=O)OC[C@H](N)C(=O)O
inactive: outcome [1] | outcome [2] | outcome [4] | outcome [6]

C=CCC1([C@H](C)CCC)C(=O)NC(=O)NC1=O
inactive: outcome [1] | outcome [2] | outcome [6]

COc1cc(CC(C)N)cc(OC)c1OC (stereo not drawn)
inactive: outcome [1] | outcome [2] | Potency [5] | outcome [6]

CC1(C)C(C=C(Cl)Cl)C1C(=O)OC(C#N)c1cccc(Oc2ccccc2)c1 (stereo not drawn)
inactive: outcome [1] | outcome [2] | Potency [5] | outcome [6]

C[C@H](N)C(=O)c1ccccc1
inactive: outcome [1] | outcome [2] | outcome [6]

c1ccc(CN2CCNCC2)cc1
inactive: outcome [1] | outcome [2] | outcome [6]

CCN(CC)C(=O)[C@@H]1C=C2c3cccc4[nH]cc(c34)C[C@H]2N(C)C1
inactive: outcome [1] | outcome [2] | outcome [6]

CCCOC(=O)c1cncn1C(C)c1ccccc1 (stereo not drawn)
inactive: outcome [1] | outcome [2] | outcome [6]

C#CC(O)(C=CCl)CC (stereo not drawn)
inactive: outcome [1] | outcome [2] | outcome [6]

CCc1cc2c(s1)-n1c(C)nnc1CN=C2c1ccccc1Cl
inactive: outcome [1] | outcome [2] | outcome [6]

CCN(CC)CCc1c[nH]c2ccccc12
inactive: outcome [1] | outcome [2] | Potency [5] | outcome [6]

COP(=S)(OC)Oc1ccc(S(=O)(=O)N(C)C)cc1
inactive: outcome [1] | outcome [2] | outcome [4]

CCN[C@@H](C)Cc1ccccc1
inactive: outcome [1] | outcome [2] | Potency [5]

COc1c2c(cc3c1OCO3)CCN(C)C2
inactive: outcome [1] | outcome [2] | outcome [4] | Potency [5]

Clc1ccccc1N1CCNCC1
inactive: outcome [1] | outcome [2] | outcome [6]

C[C@@H]1CC2=CC(=O)CC[C@@H]2[C@H]2CC[C@@]3(C)[C@@H](CC[C@]3(C)O)[C@@H]21
inactive: outcome [1] | outcome [2] | outcome [6]

COc1cc(CCN)cc(OC)c1OC
inactive: outcome [1] | outcome [2] | Potency [5] | outcome [6]

CCOC(=O)CC(SP(=S)(OC)OC)C(=O)OCC (stereo not drawn)
inactive: outcome [1] | outcome [2] | outcome [3] | outcome [4] | outcome [6]

C=CCC1(C(C)CC)C(=O)NC(=O)NC1=O (stereo not drawn)
inactive: outcome [1] | outcome [2] | outcome [6]

CN1CC[C@]23c4c5ccc(O)c4O[C@H]2[C@@H](O)C=C[C@H]3[C@H]1C5
inactive: outcome [1] | outcome [2] | outcome [6]

C[N+]1(CCF)[C@@H]2CC[C@H]1CC(OC(=O)C(O)(c1ccccc1)c1ccccc1)C2 (stereo partly drawn)
inactive: outcome [1] | outcome [2] | Potency [5] | outcome [6]

COc1ccc2c(c1OC)C(=O)O[C@H]2[C@@H]1c2cc3c(cc2CCN1C)OCO3
inactive: outcome [1] | outcome [2] | outcome [4] | Potency [5] | outcome [7] | outcome [8] | outcome [9] | outcome [6] | outcome [10] | outcome [11]

COP(=S)(OC)Oc1cc(Cl)c(Cl)cc1Cl
inactive: outcome [1] | outcome [2] | Potency [5]

COc1ccc2c3c1O[C@H]1[C@H](O)CC[C@H]4[C@@H](C2)N(C)CC[C@@]341
inactive: outcome [1] | outcome [2] | Potency [5] | outcome [6]

NCCc1ccc(O)cc1
inactive: outcome [1] | outcome [2] | outcome [4] | outcome [7] | outcome [8] | outcome [9] | outcome [10] | outcome [11]

ClCCN1CCCC1
inactive: outcome [1] | outcome [2] | outcome [6]

C[C@]12CC[C@H]3[C@@H](CCC4=CC(=O)CC[C@@H]43)[C@@H]1CC[C@@H]2OC(=O)CCC1CCCCC1
inactive: outcome [1] | outcome [2] | outcome [6]

CC[N+]1(CC)CCC(OC(=O)C(O)(c2ccccc2)c2ccccc2)C1 (stereo not drawn)
inactive: outcome [1] | outcome [2] | outcome [6]

COc1cccc(C(=O)CCN[C@@H](C)[C@H](O)c2ccccc2)c1
inactive: outcome [1] | outcome [2] | Potency [5] | outcome [6]

CNCC(=O)c1ccc(O)c(O)c1
inactive: outcome [1] | outcome [2] | Potency [5] | outcome [6]

CCN[C@H](C)Cc1cccc(C(F)(F)F)c1
inactive: outcome [1] | outcome [2] | Potency [5]

CCCC(C)(COC(N)=O)COC(N)=O
inactive: outcome [3] | outcome [4]

Nc1ccn(C[C@@H](CO)OCP(=O)(O)O)c(=O)n1
inactive: outcome [12] inactive [at 17.4 µM] | Potency [5]

COP(=S)(OC)SCN1C(=O)c2ccccc2C1=O
inactive: outcome [2] | outcome [3] | outcome [4]

O=C1Nc2ccc(Cl)cc2C(c2ccccc2Cl)=NC1O (stereo not drawn)
inactive: outcome [3] | outcome [4] | Potency [5]

c1ccc(N2CCNCC2)cc1
inactive: outcome [1] | outcome [2] | outcome [6]

O=C(CCCN1CCC2(CC1)C(=O)NCN2c1ccccc1)c1ccc(F)cc1
inactive: outcome [7] | outcome [8] | outcome [9] | outcome [10] | outcome [11]

C[C@]12CCC(=O)C=C1CC[C@@H]1[C@@H]2CC[C@@]2(C)[C@H]1CC[C@]2(C)O
inactive: outcome [1] | outcome [2] | outcome [6]

O=C(Nc1ccc(Br)cc1)c1cc(Br)cc(Br)c1O
inactive: outcome [3] | outcome [4] | outcome [6]

CCOP(=S)(OCC)Oc1ccc2c(C)c(Cl)c(=O)oc2c1
inactive: outcome [3] | outcome [4] | outcome [6]

CN1CC[C@]23c4c5ccc(O)c4O[C@H]2[C@@H](O)CC[C@H]3[C@H]1C5
inactive: outcome [1] | outcome [2] | outcome [6]

Clc1ccc2c(c1)C(c1ccccc1)=NCc1nncn1-2
inactive: outcome [3] | outcome [4]

Cc1nnc2n1-c1ccc(Cl)cc1C(c1ccccc1Cl)=NC2
inactive: outcome [3] | outcome [4]

O=C1OC(CCN2CCCCC2)OC1(c1ccccc1)c1ccccc1 (stereo not drawn)
inactive: outcome [1] | outcome [2] | outcome [6]

O=C1Nc2ccc(Cl)cc2C(c2ccccc2)=NC1O (stereo not drawn)
inactive: outcome [3] | outcome [4]

COC(=O)C(c1ccccc1)C1CCCCN1 (stereo not drawn)
inactive: outcome [3] | outcome [4] | Potency [5]

CC(C(=O)c1ccccc1)N(C)C (stereo not drawn)
inactive: outcome [1] | outcome [2] | outcome [6]

COc1ccc2c(c1)C13CCCC[C@@H]1C(C2)N(C)CC3 (stereo partly drawn)
inactive: outcome [3] | outcome [4] | Potency [5]

O=c1c(C2CC(c3ccc(-c4ccc(Br)cc4)cc3)Cc3ccccc32)c(O)sc2ccccc12 (stereo not drawn)
inactive: outcome [1] | outcome [2] | outcome [6]

CCC(C)C(C)(COC(N)=O)COC(N)=O (stereo not drawn)
inactive: outcome [1] | outcome [2] | outcome [6]
